Measurements from PubChem BioAssay AID652015 (National Center for Advancing Translational Sciences (NCATS), 2013).
Records with an inconclusive call do not appear. A number with no mark means an inactive call. The source made the active and inactive calls. Calls come from the whole dose curve; as a rule, active = well fitted inhibition curve with a large enough effect; inconclusive = small, poorly fitted or top-dose-only effect; inactive = no such curve, though single readings can be large or run the other way.

Target: Coelenterazine h 2-monooxygenase (Renilla reniformis) (UniProt P27652)
Experiment: qHTS Assay for Inhibitors of Sea Pansy Luciferase from the GSK Published Protein Kinase Inhibitor Set
Conditions: purified Renilla luciferase, luminescence; series mostly up to 57.5 µM; activity change, negative = inhibition: at the top concentration
Method in brief: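 Purified R. reniformis luciferase (1 nM final) with 5 uM coelenterazine h in 50 mM Tris acetate pH 7.5, 100 uM NaCl, 0.01% Tween-20, 0.05% BSA. A titration, about 60 uM to 300 pM; luminescence read after about 2 min.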
Potency is the fitted concentration of half-maximal effect.

Sequence of Coelenterazine h 2-monooxygenase (Renilla reniformis) (P27652 whole entry, looked up): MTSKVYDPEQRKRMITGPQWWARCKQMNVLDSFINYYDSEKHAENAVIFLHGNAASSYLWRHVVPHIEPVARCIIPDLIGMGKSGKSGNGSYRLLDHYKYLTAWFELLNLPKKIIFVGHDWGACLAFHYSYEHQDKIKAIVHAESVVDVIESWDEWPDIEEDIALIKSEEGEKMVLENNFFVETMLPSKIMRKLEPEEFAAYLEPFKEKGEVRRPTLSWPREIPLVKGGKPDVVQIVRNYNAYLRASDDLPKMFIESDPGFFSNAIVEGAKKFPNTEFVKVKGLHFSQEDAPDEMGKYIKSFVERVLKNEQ

Row | Structure (SMILES) | Potency | activity change, negative = inhibition [%]
1 | CN1CCN(CCCNc2nc3ccc(Oc4ccc(NC(=O)Nc5cc(C(F)(F)F)ccc5F)cc4)cc3[nH]2)CC1 | 23.1 µM (active) | 
2 | c1ccc(Nc2ncc(-c3ccccc3)o2)cc1 |  | 5.69
3 | COC(=O)Nc1nc2ccc(Oc3ccc(NC(=O)Nc4cccc(Br)c4)cc3)cc2[nH]1 |  | 0.676
4 | O=C(Nc1n[nH]c2nc(-c3ccco3)ccc12)C1CC1 |  | 30.8
5 | COc1cc2ncnc(Nc3ccc(C)c(O)c3)c2cc1OC |  | 28.5
6 | CN(c1ccc(NC(=O)Nc2ccc(OC(F)(F)F)cc2)cc1)c1ccnc(Nc2cccc(S(N)(=O)=O)c2)n1 |  | 0
7 | NS(=O)(=O)c1ccc(N=Nc2c(O)[nH]c3ccc(-c4cnco4)cc23)cc1 |  | -5.78
8 | O=C(Nc1n[nH]c2nnc(-c3cccnc3)cc12)C1CC1 |  | 31.4
9 | CCc1nn2ncccc2c1-c1ccnc(NC2CC2)n1 |  | 32.9
10 | COc1ccc(-c2nn3ncccc3c2-c2ccnc(Nc3cccc(C(F)(F)F)c3)n2)cc1 |  | 13.7
11 | NS(=O)(=O)c1cccc(N=Cc2c(O)[nH]c3ccccc23)c1 |  | 10.9
12 | NC(=O)c1cc(-c2ccc(F)cc2)cc(-c2ccncc2)c1N |  | 10.4
13 | COc1ccc2ncn(-c3cc(OC(C)c4ccccc4Cl)c(C(N)=O)s3)c2c1 (centres undefined) |  | 8.76
14 | CCOc1ccc2c(-c3ccnc(Nc4cc(OC)cc(C(F)(F)F)c4)n3)cnn2n1 |  | 39.9
15 | CC(C)c1ccc(Nc2nccc(-c3cnn4ncccc34)n2)cc1 |  | 32.8
16 | COc1ccccc1-c1cc(C=C2C(=O)Nc3ncc(Br)cc32)cc(Br)c1O | 8.19 µM (active) | 
17 | COc1cc2ncn(-c3cc(OCc4ccccc4S(C)(=O)=O)c(C#N)s3)c2cc1OC |  | 1.76
18 | Nc1nccc(-c2c(-c3ccc(F)cc3)ncn2C2CCC(O)CC2)n1 (centres undefined) |  | 9.21
19 | FC(F)(F)CNc1nccc(-c2cnn3ncccc23)n1 |  | 64.1
20 | c1ccc(Oc2ccc(Nc3ncc(-c4ccccc4)o3)cc2)cc1 |  | 36.9

Row | Structure (SMILES) | Potency | activity change, negative = inhibition [%]
21 | CN1CCN(C(=O)c2ccc(NC(=O)Nc3ccc(N(C)c4ccnc(Nc5ccc(CS(C)(=O)=O)cc5)n4)cc3)cc2)CC1 |  | -7.71
22 | Cc1ccc2c(-c3ccnc(Nc4ccc5c(c4)OCCO5)n3)c(-c3ccc(C(F)(F)F)cc3)nn2n1 |  | 13.6
23 | CNC(=O)c1cc(-c2ccc(F)cc2)cc(-c2ccc(S(=O)(=O)N3CCCC3)cc2)c1N |  | 35.8
24 | COc1cccc(-n2ncc3c(NN=Cc4ccc(C)cc4)ncnc32)c1 |  | 56.8
25 | O=C(Nc1n[nH]c2nc(-c3ccc(O)cc3)c(Br)cc12)C1CC1 |  | 51.9
26 | COC(=O)Nc1nc2ccc(Oc3ccc(NC(=O)Nc4cccc(Cl)c4)cc3)cc2[nH]1 |  | -8.53
27 | Fc1ccc(-c2ncn(C3CCNCC3)c2-c2ccnc(Oc3ccc(Cl)cc3)n2)cc1 |  | 33.6
28 | COc1ccccc1Nc1ncc(-c2ccccc2)o1 |  | 4.64
29 | CCn1c(-c2nonc2N)nc2c(N3CCCC3)nccc21 |  | 48.8
30 | O=S1CCN(Cc2ccc(-c3ccc4ncnc(Nc5ccc(OCc6cccc(F)c6)c(Cl)c5)c4c3)o2)CC1 |  | 47.3
31 | CC(=O)NCc1cccc(C#Cc2cncnc2Nc2ccc(OCc3cccc(F)c3)c(Cl)c2)c1 |  | 35.6
32 | COc1ccc(-c2oc3ncnc(N)c3c2-c2ccc(NC(=O)Nc3cc(C(F)(F)F)ccc3F)cc2)cc1 |  | 3.79
33 | OCCCNc1nccc(-c2c(-c3ccc(F)cc3)nn3cc(C(F)(F)F)ccc23)n1 |  | 39.6
34 | FC(F)(F)c1ccc(-c2nn3ncccc3c2-c2ccnc(Nc3ccc4c(c3)OCCO4)n2)cc1 |  | 43
35 | COc1cccc(-n2ncc3c(NN=Cc4ccc(F)cc4)ncnc32)c1 |  | 30.7
36 | NS(=O)(=O)c1ccc(-c2ccc3c(NC(=O)C4CC4)n[nH]c3c2)cc1 |  | 20.8
37 | CS(=O)(=O)CCNCc1ccc(-c2ccc3ncnc(Nc4ccc(OCc5cccc(C(F)(F)F)c5)cc4)c3c2)o1 |  | 41.9
38 | COc1ccc(-c2nn3ncccc3c2-c2ccnc(Nc3ccc4c(c3)OCCO4)n2)cc1 |  | 9.89
39 | c1cc(-c2cnn3nc(N4CCOCC4)ccc23)nc(NC2CC2)n1 |  | 24.1
